This is an account of results in PubChem BioAssay (Tox21).

The structures appear in SMILES notation. Records with an inconclusive call do not appear. A number with no mark means an inactive call. Active and inactive are the calls of the source. Unless noted, calls come from the whole dose curve; as a rule, active = well fitted curve in the direction sought with a large enough effect in the repeat runs; inconclusive = weak or mixed curves; inactive = no such curve, though single readings can be large; an effect the other way counts as inactive or inconclusive.

The nature of assay [1]: qHTS assay to identify small molecule agonists of the peroxisome proliferator-activated receptor delta (PPARd) signaling pathway - cell viability counter screen (AID 743211). Note: nearly all actives have a fitted effect of over 55% in size. Note: potency is the fitted concentration of half-maximal effect. Put shortly: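 Tox21 library compounds, delivered in DMSO, were incubated 17 h with PPARd-bla HEK293H cells; cytotoxicity was taken from CellTiter-Glo luminescence read 30 min after reagent addition.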
(In general: Quantitative high-throughput screening tests each substance at several concentrations.)

A short description of assay [2]: qHTS assay to identify small molecule antagonists of the peroxisome proliferator-activated receptor delta (PPARd) signaling pathway - cell viability counter screen (AID 743213). Note: nearly all actives have a fitted effect of over 50% in size. Note: potency is the fitted concentration of half-maximal effect. Put shortly: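 PPARd-bla HEK293H cells (3000/well) got compound plus 300 nM L165041 agonist for 17 h at 37 C. Viability in the same wells came from CellTiter-Glo luminescence after 30 min at room temperature.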

Assay [3] is described as follows: qHTS assay to identify small molecule agonists of the farnesoid-X-receptor (FXR) signaling pathway - cell viability counter screen (AID 743218). Note: nearly all actives have a fitted effect of over 45% in size. Note: potency is the fitted concentration of half-maximal effect. Put shortly:
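Cytotoxicity counter-screen run in parallel, same wells: FXR-UAS-bla HEK 293T cells dosed 16 h at 37 C, viability read by CellTiter-Glo luminescence after 30 min at room temperature.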

Assay [4] addresses Bile acid receptor (Homo sapiens) (UniProt Q96RI1). Nature of the assay: qHTS assay to identify small molecule agonists of the farnesoid-X-receptor (FXR) signaling pathway (AID 743220; active = well fitted activation curve with a large enough effect in the signal ratio in the repeat runs, not every such curve was filed as active; the % refers to the signal ratio). Put shortly: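 Beta-lactamase reporter under UAS control in GeneBLAzer FXR HEK 293T cells (5000/well) measured with LiveBLAzer FRET substrate after 2 h at room temperature. Compound exposure lasted 16 h at 37C.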

The nature of assay [5]: qHTS assay to identify small molecule antagonists of the farnesoid-X-receptor (FXR) signaling pathway - cell viability counter screen (AID 743221; active = well fitted cell-killing curve with a large enough effect in the repeat runs, not every such curve was filed as active; note: nearly all actives have a fitted effect of over 50% in size; note: potency is the fitted concentration of half-maximal effect). Put shortly: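 Cytotoxicity is taken from ATP luminescence (CellTiter-Glo, 30 min, room temperature) in FXR-bla HEK 293T cells previously incubated 16 h at 37 C with compound and chenodeoxycholic acid at 50 uM final.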
Assay [6] is described as follows: qHTS assay to identify small molecule agonists of the vitamin D receptor (VDR) signaling pathway - cell viability counter screen (AID 743224). Note: nearly all actives have a fitted effect of over 50% in size. Note: potency is the fitted concentration of half-maximal effect. Put shortly:
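Viability is measured in the same wells as the VDR-bla reporter assay: after 16 h compound treatment and 2 h substrate loading, CellTiter-Glo is added and luminescence read 30 min later.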

Assay [7] in a line: qHTS assay to identify small molecule agonists of the NFkB signaling pathway (AID 1159509; active = well fitted curve in the direction sought with a large enough effect in the signal ratio in the repeat runs, not every such curve was filed as active; the % refers to the signal ratio; note: series mostly up to about 61 µM). Put shortly:
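NFkB-bla ME-180 cells carry a beta-lactamase reporter under an NF-kB response element. They were plated overnight, then exposed to compounds for 5 h at 37 C. Read-out is LiveBLAzer FRET after 1.5 hr at room temperature (405 nm excitation; 460/530 nm emission).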

A short description of assay [8]: qHTS assay to identify small molecule agonists of the NFkB signaling pathway - cell viability counter screen (AID 1159515; calls by dose curve; note: series mostly up to about 61 µM; nearly all actives have a fitted effect of over 55% in size). Put shortly:
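Multiplexed viability readout: after the 5 hr compound exposure and 1.5 hr FRET substrate step, CellTiter-Glo reagent went into the same NFkB-bla ME-180 wells; ATP luminescence was measured after 30 min at room temperature.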

A short description of assay [9]: qHTS assay to identify small molecule agonists of the endoplasmic reticulum stress response signaling pathway (AID 1159516; active = well fitted activation curve with a large enough effect in the signal ratio in the repeat runs, not every such curve was filed as active; the % refers to the signal ratio). Put shortly:
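Tox21 10K library screened in quantitative HTS format on ESRE-bla HeLa cells, a beta-lactamase reporter under ER stress response element control; 5 hr treatment, FRET read.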

Assay [10] is described as follows: qHTS assay to identify small molecule antagonists of the retinoid-related orphan receptor gamma (ROR-gamma) signaling pathway - cell viability counter screen (AID 1159520). Note: nearly all actives have a fitted effect of over 50% in size. Note: potency is the fitted concentration of half-maximal effect. Put shortly: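 Tet-on ROR gamma CHO cells were given compounds for 2 hr, then doxycycline hyclate at 1 uM final, and incubated 16 hr at 37 C. Viability was measured as ATP content by CellTiter-Glo luminescence.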

Assay [11] concerns the target Nuclear receptor ROR-gamma (Homo sapiens) (UniProt P51449). Nature of the assay: qHTS assay to identify small molecule antagonists of the retinoid-related orphan receptor gamma (ROR-gamma) signaling pathway (AID 1159521; note: nearly all actives have a fitted effect of over 50% in size; note: potency is the fitted concentration of half-maximal effect). Put shortly:
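Inducible-expression reporter assay: doxycycline (1 uM final) switched on RORγ in CHO cells bearing a ROR response element-luciferase construct, with test compounds present from 2 h beforehand. Decreased luminescence after 16 h defined antagonist activity.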

The target of assay [12] is Bile acid receptor (Homo sapiens) (UniProt Q96RI1). Kind of assay: qHTS assay to identify small molecule antagonists of the farnesoid-X-receptor (FXR) signaling pathway (AID 743217; active = well fitted inhibition curve with a large enough effect in the signal ratio in the repeat runs, not every such curve was filed as active; the % refers to the signal ratio). Put shortly:
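Antagonist mode against 50 uM (final) chenodeoxycholic acid stimulation in FXR-bla HEK 293T cells, 16 h at 37 °C. Inhibition detected as reduced beta-lactamase activity via LiveBLAzer B/G FRET fluorescence after 2 h at room temperature.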

For assay [13], the target named is Vitamin D3 receptor (Homo sapiens) (UniProt P11473). Kind of assay: qHTS assay to identify small molecule antagonists of the vitamin D receptor (VDR) signaling pathway (AID 743223; active = well fitted inhibition curve with a large enough effect in the signal ratio in the repeat runs, not every such curve was filed as active; the % refers to the signal ratio). Put shortly: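 Quantitative HTS in VDR-bla reporter cells stimulated with 1alpha,25-dihydroxyvitamin D3, 3 nM final. Compound exposure 16 h, 37C, 5% CO2. Read-out: beta-lactamase FRET substrate fluorescence, 2 h RT.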
Vitamin D3 receptor (Homo sapiens), sequence (P11473 whole entry, looked up): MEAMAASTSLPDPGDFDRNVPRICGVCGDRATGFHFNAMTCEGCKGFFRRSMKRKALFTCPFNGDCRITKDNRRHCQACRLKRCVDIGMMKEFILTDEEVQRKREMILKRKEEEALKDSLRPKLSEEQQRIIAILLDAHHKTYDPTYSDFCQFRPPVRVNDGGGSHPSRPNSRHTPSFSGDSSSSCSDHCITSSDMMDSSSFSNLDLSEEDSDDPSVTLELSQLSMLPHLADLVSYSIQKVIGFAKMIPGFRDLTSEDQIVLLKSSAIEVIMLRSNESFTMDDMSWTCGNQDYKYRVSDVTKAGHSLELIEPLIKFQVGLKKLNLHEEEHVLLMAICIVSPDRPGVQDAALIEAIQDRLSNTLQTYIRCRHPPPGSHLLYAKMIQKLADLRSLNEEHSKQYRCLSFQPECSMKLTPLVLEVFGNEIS

The nature of assay [14]: qHTS assay to identify small molecule agonists of the AP-1 signaling pathway - cell viability counter screen (AID 1159525; calls by dose curve; note: nearly all actives have a fitted effect of over 55% in size). Put shortly: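 AP-1-bla ME-180 cells in Opti-MEM with 0.5% dialyzed FBS, compound exposure 5 h at 37 C in 15-point titration. Viability read in the same wells as ATP content by CellTiter-Glo luminescence, normalised to tetra-n-octylammonium bromide and DMSO controls.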

The nature of assay [15]: qHTS assay to identify small molecule agonists of the AP-1 signaling pathway (AID 1159526; calls by dose curve).
Assay [16] has as its target Peroxisome proliferator-activated receptor delta (Homo sapiens) (UniProt Q03181). Kind of assay: qHTS assay to identify small molecule agonists of the peroxisome proliferator-activated receptor delta (PPARd) signaling pathway (AID 743212; calls by dose curve). Put shortly: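 GeneBLAzer UAS-bla HEK293H cells carrying a PPARδ construct were exposed to compounds at 37 °C. Beta-lactamase activity was read by FRET fluorescence after 2 h at room temperature with LiveBLAzer B/G substrate.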

Assay [17] concerns the target Vitamin D3 receptor (Homo sapiens) (UniProt P11473). Kind of assay: qHTS assay to identify small molecule agonists of the vitamin D receptor (VDR) signaling pathway (AID 743222; calls by dose curve). Put shortly:
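Quantitative HTS agonist-mode screen: compounds in DMSO were pin-transferred onto VDR-bla cells and incubated 16 h at 37C, 5% CO2. Reporter activity was detected with LiveBLAzer B/G FRET substrate after 2 h at room temperature.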

Assay [18] can be described thus: qHTS assay to identify small molecule antagonists of the vitamin D receptor (VDR) signaling pathway - cell viability counter screen (AID 743225). Note: nearly all actives have a fitted effect of over 50% in size. Put shortly:
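Same-well multiplex: following 16 h treatment of HEK 293T cells carrying a UAS-driven beta-lactamase reporter with compound and agonist (3 nM final), and a 2 h FRET substrate step, CellTiter-Glo was added and luminescence read after 30 min.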

Assay [19] has as its target Peroxisome proliferator-activated receptor delta (Homo sapiens) (UniProt Q03181). Kind of assay: qHTS assay to identify small molecule antagonists of the peroxisome proliferator-activated receptor delta (PPARd) signaling pathway (AID 743215; active = well fitted inhibition curve with a large enough effect in the signal ratio in the repeat runs, not every such curve was filed as active; the % refers to the signal ratio;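 note: cells stimulated with agonist L165041 at 300 nM final during compound exposure; series mostly up to about 62 µM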). Put shortly: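 Inhibition of L165041-driven (300 nM final) PPARd signaling is scored in HEK293H UAS-bla cells. Exposure lasts 17 h at 37 C; beta-lactamase activity is then read by FRET substrate fluorescence after 2 h at room temperature.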

Peroxisome proliferator-activated receptor delta (Homo sapiens), sequence (Q03181 whole entry, looked up): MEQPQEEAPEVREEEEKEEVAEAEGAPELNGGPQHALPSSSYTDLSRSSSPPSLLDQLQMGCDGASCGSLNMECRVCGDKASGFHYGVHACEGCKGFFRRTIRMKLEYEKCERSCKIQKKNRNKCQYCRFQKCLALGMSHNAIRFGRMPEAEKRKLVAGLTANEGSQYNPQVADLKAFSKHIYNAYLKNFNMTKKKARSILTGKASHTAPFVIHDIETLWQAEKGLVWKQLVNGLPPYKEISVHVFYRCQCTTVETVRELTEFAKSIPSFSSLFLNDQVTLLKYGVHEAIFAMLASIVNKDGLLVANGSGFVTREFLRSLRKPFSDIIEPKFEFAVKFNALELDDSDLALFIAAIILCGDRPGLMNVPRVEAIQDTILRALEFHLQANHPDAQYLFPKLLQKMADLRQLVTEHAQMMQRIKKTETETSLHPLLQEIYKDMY
Bile acid receptor (Homo sapiens), sequence (Q96RI1 whole entry, looked up): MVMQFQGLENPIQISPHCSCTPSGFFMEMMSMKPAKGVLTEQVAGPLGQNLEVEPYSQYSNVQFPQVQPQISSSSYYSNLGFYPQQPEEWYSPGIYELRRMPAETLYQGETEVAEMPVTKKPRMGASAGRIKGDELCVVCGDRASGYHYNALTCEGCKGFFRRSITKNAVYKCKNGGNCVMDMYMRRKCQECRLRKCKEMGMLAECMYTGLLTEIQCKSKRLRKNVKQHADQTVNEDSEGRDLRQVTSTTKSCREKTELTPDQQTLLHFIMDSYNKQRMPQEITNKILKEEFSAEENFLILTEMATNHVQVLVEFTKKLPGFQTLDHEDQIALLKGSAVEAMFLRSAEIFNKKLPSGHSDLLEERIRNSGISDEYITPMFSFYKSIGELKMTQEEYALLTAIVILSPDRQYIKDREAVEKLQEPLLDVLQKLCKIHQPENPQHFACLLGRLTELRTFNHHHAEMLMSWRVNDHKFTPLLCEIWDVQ

`CO[C@@H]1[C@@H](OC)[C@H](C)[C@@](O)(CC(=O)O)O[C@H]1[C@H](C)[C@H]1O[C@@]2(CC[C@@](C)([C@H]3CC[C@@](C)([C@@H]4O[C@@H]([C@H]5O[C@](C)(O)[C@H](C)C[C@@H]5C)C[C@@H]4OC4C[C@H](OC)[C@@H](OC)[C@H](C)O4)O3)O2)C[C@H](O)[C@H]1C` (stereo not given in full): the Potency in assay [1] is 2.98 µM (active); in assay [2], 5.31 µM (active); in assay [3] it was 9.44 µM (active); in [5], 9.44 µM (active); in [6], 5.96 µM (active); in assay [10], 9.44 µM (active). In addition, in assay [11], the Potency was 0.237 µM (active). The Potency entry in [4], in [8] and in assay [9] was “inactive” throughout. For the same compound, in assay [7], the outcome was inactive.

On to `CCC1CCC(CCC(=O)O)C1` (stereo not given), for which the Potency result in assay [1], in assay [2], in assay [3], in assay [4], in assay [8] and in [9] was “inactive” in each case. The Potency result in assay [10], in assay [11] and in assay [14] was “inactive” in each case. The compound was classed as inactive in [12], in assay [13], in assay [7] and in assay [15].

Consider `CCCCCCC(O)CCOC(C)=O` (stereo not given), for which the compound was classed as inactive in assay [16], in [12], in assay [17], in [7] and in assay [15]. In addition, the Potency result in [2], in assay [3], in assay [4], in [5], in assay [6] and in [18] was “inactive” each time. In addition, the Potency result in assay [8], in assay [9], in assay [10], in [11] and in assay [14] was “inactive” each time.

For `COc1ccc(C(=O)NCc2ccc(OCCN(C)C)cc2)cc1OC`, the Potency result in [1], in assay [2], in [19], in assay [3], in [5] and in [6] was “inactive” throughout. The Potency result in assay [18], in [8], in assay [9], in assay [10] and in [14] was “inactive” each time. The call in assay [16], in assay [17], in assay [13], in [7] and in [15] was inactive.

As to `COc1cc(C(C)=O)ccc1OCCCN1CCC(c2noc3cc(F)ccc23)CC1`, the Potency entry in assay [1], in assay [2], in assay [3], in assay [5], in assay [6] and in assay [18] was “inactive” each time. Further, the Potency entry in [8], in assay [9], in [10], in [11] and in assay [14] was “inactive” in each case. Besides, the compound was classed as inactive in assay [13] and in assay [7].

As for `CCCCCCC(CO)CCCC` (stereo not given), the Potency entry in assay [1], in [2], in assay [19], in [5], in [18] and in [8] was “inactive” each time. Moreover, the Potency result in [9], in assay [10], in [11] and in assay [14] was “inactive” in each case. The call in assay [16], in assay [17], in assay [13] and in assay [7] was inactive.

`O=C1CC[C@@H](C(=O)O)N1`: the Potency entry in assay [1], in assay [2], in assay [19], in [3], in [5] and in assay [6] was “inactive” throughout. Moreover, the Potency result in [18], in assay [8], in assay [9], in assay [10] and in assay [14] was “inactive” each time. Also, the compound was classed as inactive in [16], in [17], in assay [13], in assay [7] and in [15].

Take `C=C(C)c1ccccc1`: the Potency result in assay [1], in assay [2], in assay [19], in assay [3], in assay [4] and in [5] was “inactive” in each case. Also, the Potency entry in assay [6], in assay [8], in [9], in assay [10] and in assay [14] was “inactive” throughout. Further, the call in assay [12], in assay [17], in [13], in assay [7] and in assay [15] was inactive.

As for `CC(C)(C)C1(CCc2ccc(Cl)cc2)CO1` (stereo not given), the Potency result in [1], in [2], in [4], in assay [5], in [18] and in assay [8] was “inactive” in each case. In addition, the Potency result in assay [9], in assay [10], in [11] and in assay [14] was “inactive” each time. The compound was called inactive in assay [16], in assay [12], in [17], in [13] and in assay [7].
